Screening results deposited in PubChem BioAssay by several laboratories.
Mdm2 MdmX PPI: human Mdm2/MdmX binding inhibition | O15151+Q00987 | SaOS-2 split-luciferase Mdm2/MdmX complementation, luminescence | inhibition, % at 8 µM | 330,000 tested, 3% active | AID 485346;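 active = inhibition of at least 50% at 8 µM in the primary screen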
CSC inhib: blocks cancer stem cells; cancer stem cell-like cells viability, luminescence; inhibition, % at 7.5 µM; 300,000 tested, 1.1% active; in the data active = inhibition above about 75%; tested in HMLE shEcad cells
Gli-Sufu antag: blocks Gli-Sufu signaling in a luciferase reporter. Sufu-KO-LIGHT fibroblasts, Gli luciferase reporter luminescence. inhibition, % at 5 µM. 340,000 tested, 0.74% active;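 active = inhibition above about 55%, limit read from the data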;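 note: 0% = DMSO-treated cells and 100% = wells with medium but no cells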
697 NFkB inh: inhibitors of the PMA/ionomycin-induced NF-kB reporter in 697 B cells. 697 B-cell NF-kB luciferase reporter, 16 h. inhibition, % at 4 µM. 330,000 tested, 0.33% active. AID 435022; in the data active = inhibition above about 35%
Jurkat NFkB inh: lowers PMA/ionomycin-induced NF-kB signal in Jurkat cells; PMA/ionomycin-induced NF-kB luciferase reporter, luminescence; inhibition, % at 4 µM; 330,000 tested, 0.53% active; AID 435003; in the data active = inhibition above about 50%
aSyn UTR inh: MLPCN primary screen, SNCA 5' untranslated region; alpha-synuclein 5'UTR reporter, inhibitor activity; inhibition, % (tested at 7.5 µM); 300,000 tested, 0.82% active; in the data active = inhibition above about 60%;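 note: H4 neuroglioblastoma cells stably carrying SNCA 5'UTR luciferase fusion; 0% = DMSO wells and 100% = positive control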
Mdm2-MdmX conf: confirmation of human Mdm2/MdmX interaction inhibitors. shares compounds with Mdm2 MdmX PPI. Mdm2-MdmX binding, luminescent assay. inhibition, % at 8 µM. 10,000 tested, 55% active. AID 489028; in the data active = inhibition above about 40%
Full FLuc ctr: full-length luciferase inhibition in Mdm2/MdmX counter-screen. shares compounds with Mdm2 MdmX PPI. SaOS-2 full-length luciferase counterscreen, luminescence. inhibition, % at 8 µM. 6,200 tested, 77% active;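 active = mean inhibition at 8 µM reaching about 37%, which flags the compound as non-specific, limit read from the data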;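 note: p53-null SaOS-2 cells with luciferase driven by a doxycycline-inducible promoter; compound on cells about two nights before reading with doxycycline added after day one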
Numbers without * were called inactive; u = inconclusive; x = no result shown. An excerpt weighted towards active compounds, which were near 4.5% of everything screened.

SMILES | Mdm2 MdmX PPI | CSC inhib | Gli-Sufu antag | 697 NFkB inh | Jurkat NFkB inh | aSyn UTR inh | Mdm2-MdmX conf | Full FLuc ctr
S=C(Nc1cc(Cl)cc(Cl)c1)NC1CCN(Cc2ccccc2)CC1 | 95* | 75* | 31 | 21 | 7 | 72* | 34 | x
O=C(CCC1CCCCC1)NCCN1C2=NC[C@@H](Cc3ccccc3)N2C[C@H]1Cc1ccc(O)cc1 | 67* | 1 | 45 | -4 | -2 | 13 | 54* | 63*
Cc1ccc(NC(=O)COC(=O)CCc2ccccc2)cc1S(=O)(=O)N1CCOCC1 | -19 | -9 | 4 | 14 | -2 | x | x | x
COc1ccc(-c2sc3ccc(OC)cc3c2-c2ccc(O)cc2)cc1 | 27 | x | -4 | -47 | -26 | x | x | x
COC(=O)[C@@]1(Cc2ccc(OC)cc2)[C@@H]2C(=CC(=O)[C@H]2CC(=O)C(=O)N2CCCC2)CN1C(=O)c1ccccc1 | 69* | 37 | 5 | -11 | -3 | x | 22 | x
CC(C)c1ccc(C2(C)NC(=O)N(CC(=O)N3CCN(C(=O)c4cccs4)CC3)C2=O)cc1 (stereo not drawn) | 7 | x | -1 | 9 | -9 | x | x | x
CC(C)c1ccc2c(c1)C(N1CCNCC1)Cc1ccc(F)cc1S2 (stereo not drawn) | 62* | 102* | 7 | 4 | 14 | 75* | 34 | x
Cc1cc(C)c2sc(N(CCCN(C)C)C(=O)c3ccc(S(=O)(=O)N(C)C4CCCCC4)cc3)nc2c1 | 97* | -3 | 28 | 1 | 11 | u | 48* | 79*
CCC1(c2ccc(F)cc2)NC(=O)N(CC(=O)N2CCN(C(=O)c3ccco3)CC2)C1=O (stereo not drawn) | 12 | -2 | -6 | -14 | -9 | x | x | x
CCCOc1ccc(NC(=O)CC2C(=O)N(CC)C(=S)N2CCCN2CCN(Cc3ccccc3)CC2)cc1 (stereo not drawn) | 81* | 25 | -3 | 6 | -10 | 29 | 46* | 65*
CC1CN(S(=O)(=O)c2ccc(NC(=O)c3cc(-c4ccccc4O)n[nH]3)cc2)CC(C)O1 (stereo not drawn) | 58* | 40 | 39 | -30 | 9 | -4 | 32 | x
COc1cccc(CNCCc2c[nH]c3ccccc23)c1OCc1ccccc1 | 54* | 26 | 17 | -20 | 11 | 22 | 25 | x
COc1ccc(Nc2nnc(SCC(=O)NC(=O)Nc3ccc4c(c3)OCCO4)s2)cc1 | 62* | 19 | -13 | 2 | -20 | -43 | -4 | x
CN(C)c1ccc(Nc2ncnc3ccc(Br)cc23)cc1 | 78* | 10 | -20 | -33 | 12 | -72 | 68* | 37*
CC(=O)Nc1ccc(S(=O)(=O)N(C)CC(=O)Nc2cccc(S(=O)(=O)N3CCCC3)c2)cc1 | 25 | x | 3 | 10 | 6 | -8 | x | x
CSC(=S)NCc1cccnc1 | 79* | 35 | 34 | 24 | -1 | -44 | 73* | 39*
O=C(c1c(F)c(F)c(F)c(F)c1F)N1CCc2ccccc21 | 10 | -7 | 4 | -20 | -8 | -6 | x | x
Cc1cccc2c1Sc1ccc(Cl)cc1CC2N1CCNCC1 (stereo not drawn) | 100* | 102* | 2 | -28 | 15 | 104* | 39 | 46*
Cc1ccc(S(=O)(=O)c2nc(S(=O)(=O)c3ccccc3)sc2N2CCN(CCO)CC2)cc1 | 53* | x | 18 | 2 | 26 | -8 | 11 | x
CCOc1ccc(C(C(=O)NCC2CCCO2)N(Cc2cccc(OC)c2)C(=O)c2snc(C(N)=O)c2N)cc1 (stereo not drawn) | 2 | -1 | 38 | 1 | -11 | -4 | x | x
COc1ccccc1C(=O)NNC1=C(C(=O)C(F)(F)F)CCC1 | 70* | -2 | 14 | -34 | -2 | 4 | 58* | 72*
COc1ccc(-n2nc3c(N4CCC(C(=O)N5CCCCCC5)CC4)nnc(C)c3c2C)cc1 | 40 | -1 | 10 | -1 | 28 | 36 | x | x
O=C(C1=C[C@H](C2CCCCC2)C[C@H](OCc2ccc(CO)cc2)O1)N1CCN(Cc2ccc3c(c2)OCO3)CC1 | 52* | 43 | -5 | 14 | 4 | 40 | 24 | x
O=C(NCCNc1ccccc1[N+](=O)[O-])c1cc(F)c(F)cc1Cl | -64 | -8 | 0 | -68 | -70 | -93 | x | x
CCC[C@@H](CN[C@@H](CNC)C(C)C)NCCCCc1ccccc1 | 97* | 23 | 13 | 11 | 17 | -14 | 91* | 21
